# Reference: PubChem BioAssay AID2315 (National Center for Advancing Translational Sciences (NCATS), 2010)
# The whole screen tested about 290,000 compounds, of which about 27,000 (9.3%) were called active. Cut-off read from the data, not from the text of the source: active = inhibition mostly above about 28% (no sharp cut-off); inactive = mostly below about 43%. What follows is part of a selection rich in actives, with near analogues and random picks from the rest.
# Assay: A qHTS for Small Molecule Inhibitors of Shiga Toxin; note: 0% is about no effect
# Details: Vero cells, Shiga toxin protein synthesis inhibition reporter; at 38.7 µM, stronger effect = higher value
row,SMILES,inhibition
1,Cc1ccc(S(=O)(=O)N2CCC(C(=O)NCC3CCCO3)CC2)cc1 (stereo not drawn),-25.2% (inactive)
2,Cc1cc(C(=O)N/N=C\C(Br)=C\c2ccccc2)c(C)o1,54.6% (inactive)
3,Cn1ncc2c(N3CCCCC3)nc(NCCCO)nc21,1.02% (inactive)
4,Cc1cc(C(=O)COC(=O)c2cccs2)c(C)n1-c1c(C)n(C)n(-c2ccccc2)c1=O,14.6% (inactive)
5,O=C(c1cc(COc2cccc(C(F)(F)F)c2)on1)N1CCSCC1,26.5% (inactive)
6,CCCCNC(=O)C1(O)c2ccccc2NC(=O)N1c1ccc(Cl)cc1 (stereo not drawn),20.3% (inactive)
7,O=C(CN(CC1CCCO1)C(=O)CNS(=O)(=O)c1ccc(Cl)cc1)NCc1ccccc1 (stereo not drawn),-14% (inactive)
8,COc1ccccc1NC(=O)c1ccc(N2CC3CC(C2)c2cccc(=O)n2C3)c(NC(=O)c2cccnc2)c1 (stereo not drawn),7.14% (inactive)
9,O=C1NN(c2ccccc2)C(=O)/C1=C/c1ccc(-c2cccc(C(=O)O)c2)o1,18.2% (inactive)
10,COc1ccc(CNc2cc(C)cc(C)c2)cc1OC,-14.7% (inactive)
11,COc1ccc(CCC(C)N2CCc3ccccc3C2)cc1 (stereo not drawn),-6.15% (inactive)
12,CCc1nnc(NC(=O)c2cccc(S(=O)(=O)N(C)c3ccc(OC)cc3)c2)s1,-10.6% (inactive)
13,Brc1ccc(C2CC(c3ccccc3)=Nc3ccccc3N2)cc1 (stereo not drawn),105% (active)
14,CCn1cc(C(=O)NCC(=O)NC(C)(C)CO)c(=O)c2cc3c(cc21)OCO3,-1.71% (inactive)
15,CN(c1cccc(NC(=O)c2ccc(CN3CCc4ccccc4C3)cc2)c1)S(C)(=O)=O,-12% (inactive)
16,O=C(O)c1ccccc1C(=O)Nc1ccccc1[N+](=O)[O-],0.458% (inactive)
17,COc1cccc(OC)c1C(=O)N1CCN(Cc2cccnc2)CC1,11.9% (inactive)
18,O=C(OCc1ccccc1F)c1ccc2c(c1)OCCO2,104% (active)
19,Cc1ccc(S(=O)(=O)c2c[nH]c3ccc(Cl)cc3c2=O)cc1,-4.43% (inactive)
20,COc1ccc2c(C)c(CCC(=O)NC3CC3)c(=O)oc2c1C,12.7% (inactive)
21,CC(C)NS(=O)(=O)c1ccc(OCC(=O)NC2CCCCCC2)cc1,-16.9% (inactive)

row,SMILES,inhibition
1,CCCc1nc2ccccc2c(C(=O)OCC(=O)c2ccc3c(c2)NC(=O)CO3)c1CC,7.85% (inactive)
2,CS(=O)(=O)N1CCN(c2cccc(Cl)n2)CC1,-4.33% (inactive)
3,Cc1ccccc1C1=NC(C(F)(F)F)(C(F)(F)F)c2c(n(-c3ccc(F)cc3)c(=O)[nH]c2=O)N1,2.62% (inactive)
4,COc1ccc(C(=O)Nc2cccc(S(C)(=O)=O)c2)cc1,21.9% (inactive)
5,Cc1cnc(NC(=O)c2ccc(Cl)nc2)s1,109% (active)
6,C(=N/N1CCN(c2ccccc2)CC1)/c1cccs1,94.4% (active)
7,CN1C/C(=C/c2cccs2)C(=O)/C(=C\c2cccs2)C1,66.1% (inactive)
8,CCn1nc(C(=O)OCC(=O)N2c3ccccc3CC2C)c2ccccc2c1=O (stereo not drawn),-10.9% (inactive)
9,C=CCC1(CC=C)CCCN1C(=O)c1cc(COc2ccc(-n3cncn3)cc2)on1,40.9% (inactive)
10,O=C(NCCSc1ccccc1)c1ccco1,80.2% (active)
11,NNC(=O)CSc1nnc(-c2ccccc2)n1-c1ccccc1,-7.44% (inactive)
12,COc1ccc(/C=C2\SC(=N)N(c3ccc(F)cc3)C2=O)cc1,-5.41% (inactive)
13,O=C(Nc1ccc2nc3n(c(=O)c2c1)CCCCC3)c1ccccc1Cl,40.7% (inactive)
14,COc1cc(C(=O)NCC2(c3ccccc3)CCCC2)ccc1OC(C)C,4.68% (inactive)
15,CCC1C(=O)NCCN1C(=O)c1ccc2nc(Cc3ccc(OC)cc3)oc2c1 (stereo not drawn),3.17% (inactive)
16,CCC(O)CNc1nc(-n2nc(C)cc2C)nc2sc3c(c12)CC(C)(C)OC3 (stereo not drawn),-11.2% (inactive)
17,O=C(NC1CCCCC1)C1c2ccccc2C(=O)N1Cc1ccco1 (stereo not drawn),2.78% (inactive)
18,Cc1ccc(NC(=O)Nc2nnc(-c3ccncc3)s2)cc1,-16.3% (inactive)
19,COc1ccc(Nc2nc(-c3cccnc3)nc3ccccc23)cn1,-3.47% (inactive)
20,O=C(NCCS(=O)(=O)c1ccc(Br)cc1)c1ccccc1Cl,-1.37% (inactive)
21,Cc1ccc(OCC(=O)NCCCNC(=O)c2ccco2)cc1C,-2.33% (inactive)

row,SMILES,inhibition
1,COc1ccc(/C=N/NC(=O)c2ccc(Cl)cc2)cc1COC(C)=O,-2.77% (inactive)
2,Cc1ccc(Cn2ccc(NC(=O)c3cc(C(C)C)on3)n2)cc1,84.3% (active)
3,Brc1ccc(-c2csc(N/N=C/c3cccnc3)n2)cc1,37% (inactive)
4,COc1ccc(CNC(=O)CCN2C(=O)c3ccccc3C2=O)cc1,4.69% (inactive)
5,CSc1ncccc1C(=O)Nc1nc2ccc(F)cc2s1,138% (active)
6,O=C(CN1C(=O)S/C(=C\c2ccccc2F)C1=O)NCCCn1ccnc1,1.8% (inactive)
7,N/C(=N\OC(=O)CCc1ccccc1)c1cccnc1,55.1% (active)
8,Oc1ccc(-c2nncn2-c2ccccc2)cc1,-7.57% (inactive)
9,N#Cc1ccc(-c2nc3cc(C#N)c(C#N)cc3nc2-c2ccccc2)cc1C#N,56.6% (active)
10,Cc1cc(Br)ccc1NC(=O)c1sc2ncn(CC(=O)N3CCN(c4ccccn4)CC3)c(=O)c2c1C,-6.73% (inactive)
11,CCOC(=O)c1c(C)[nH]c(C)c1S(=O)(=O)NCCCc1ccco1,-3.37% (inactive)
12,Cc1ccc(SCCSc2ncccn2)cc1,38.6% (active)
13,CC(C)Oc1ccc(/C=N/NC(=O)c2nnn(-c3nonc3N)c2CN(C)C2CCCCC2)cc1,-5.14% (inactive)
14,CC(C)c1cc(C(N)=O)c(NC(=O)c2cccc(COc3ccc(Br)cc3)c2)s1,199% (active)
15,O=C(Nc1ccc(S(=O)(=O)N2CCCCCC2)cc1)c1c(F)cccc1F,22.1% (inactive)
16,O=C(c1ccc(Cl)c(Cl)c1)N1CCCC1,-12.2% (inactive)
17,CCc1c(C)sc(NC(=O)c2cccs2)c1C(N)=O,107% (active)
18,CC(/C=N/NC(=O)c1ccncc1)=C\c1ccco1,27% (inactive)
19,Cc1ccc(S(=O)(=O)Nc2nc3ccccc3s2)cc1[N+](=O)[O-],-15.3% (inactive)
20,COc1ccc(/C=C(/CC(=O)Nc2ccc(C)cc2)c2nc3ccccc3s2)cc1,19.4% (inactive)
21,Cn1ccc(=Nc2ccc(NC(=O)c3ccc(N=c4ccn(C)c5ccc([N+](=O)[O-])cc45)cc3)cc2)cc1,-0.904% (inactive)
